Experimental data reported in PubChem BioAssay.
Calls of active or inactive are those of the source. Unless noted, how the calls were made is not given here.

Columns and labels:
[1] = system: Wnt5a (protein binding on small-molecule microarray); test: Wnt5a binders on small-molecule microarray, primary screen, biophysical, 635/667 nm fluorescence (AID 1142); conditions: 635 nm fluorescence, higher = more signal;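 further: fluorescence read at 667 nm with signal to noise per printed feature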
[2] = cell viability in Huh7 cells, primary screen, cytotoxicity control for HCV replication inhibitor project, CellTiter-Glo luminescence, basal, 48 h (AID 1143); conditions: Huh7 HCV replicon, higher = more signal, called active from +8 up or from −8 down;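 further: Huh7 hepatoma cells carrying a hepatitis C replication reporter with no stimulus; test concentration not given here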
[3] = P. aeruginosa biofilm formation inhibitors, primary screen, PAO1 strain, BacTiter-Glo luminescence, LB-PBS (AID 1144); conditions: 12 h, higher = more signal
[4] = CREB reporter modulators without forskolin, primary screen, cell-based, PC12, CRE-LacZ reporter, unstimulated (AID 1145); conditions: no forskolin, luminescence, 4.5 h, higher = more signal, called active from +8 up or from −8 down
[5] = CREB reporter modulators under forskolin, primary screen, cell-based, PC12, CRE-LacZ reporter, forskolin-stimulated (AID 1146); conditions: luminescence, 4.5 h, higher = more signal, called active from +8 up or from −8 down;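 further: PC12 cells with 6xCRE LacZ reporter stimulated by forskolin 10 µM; beta-galactosidase reporter signal reflecting CREB driven transcription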
[6] = target: Streptavidin (Streptomyces avidinii) (UniProt P22629); test: streptavidin binders on small-molecule microarray, primary screen, artefact control for SMM compound annotation, biophysical, 635/667 nm fluorescence (AID 1147); conditions: streptavidin binding, higher = more signal;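 further: signal reflects streptavidin binding to arrayed compounds as a control protein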
[7] = small-molecule binders of probe aInhba, primary screen, biochemical, small-molecule microarray, 635/667 nm fluorescence (AID 1148); conditions: higher = more signal;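 further: score merges 667nm spot fluorescence with signal-to-noise for antibody binding to printed compounds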
[8] = target: Torsin-1A (Homo sapiens) (UniProt O14656); test: torsin A binders from cell lysate, primary screen, small-molecule microarray, wild-type, 635/667 nm (AID 1149); conditions: COS7 hTOR1A-WT lysate, 635 nm fluorescence, higher = more signal
[9] = target: Torsin-1A (Homo sapiens) (UniProt O14656); test: small-molecule binders of mutant TOR1A in lysate, primary screen, cell lysate, small-molecule microarray, COS7 lysate, 635/667 nm fluorescence (AID 1150); conditions: COS7 hTOR1A mutant lysate, 635 nm fluorescence, higher = more signal;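 further: score pools 667 nm emission and signal to noise measuring lysate protein binding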
[10] = system: Sonic hedgehog protein (Shh); test: small-molecule binders of Shh protein, primary screen, biochemical, small-molecule microarray, 635/667 nm fluorescence (AID 1151); conditions: small-molecule microarray binding, 635 nm fluorescence; higher = more signal;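 further: Shh protein binding to compounds spotted on small-molecule microarray slides; score combines spot fluorescence intensity with signal-to-noise across triplicate slides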
[11] = E. coli DRC41 culture turbidity changes, primary screen, E. coli filamentation inducer project, strain DRC41, OD650, 48 h (AID 1152);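 further: E. coli MC1000 strain DRC41 lacking acrAB efflux pump and sulA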; conditions: E. coli DRC41 (acrAB sulA), higher = more signal, called active from +8 up or from −8 down
[12] = small-molecule binders of probe aLefty1, primary screen, biochemical, small-molecule microarray, 635/667 nm fluorescence (AID 1153); conditions: higher = more signal;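 further: score merges spot fluorescence with signal-to-noise ratio from the scanned slide images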
[13] = PSAC antagonists in infected red cells, primary screen, cell-based, P. falciparum Indochina, OD700, 1 h (AID 1154); conditions: P. falciparum Indochina infected RBC osmotic lysis, higher = more signal, called active from +8 up or from −8 down
[14] = PSAC antagonists in infected red cells, primary screen, cell-based, P. falciparum Indochina, OD700, 2 h (AID 1155);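 further: lysis reports solute entry through the parasite surface anion channel PSAC; channel blockers reduce lysis of infected cells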; conditions: P. falciparum Indochina infected erythrocytes, osmotic lysis OD700; higher = more signal, called active from +8 up or from −8 down
[15] = osmotic lysis modulators in infected erythrocytes, primary screen, PSAC antagonist project, cell-based, P. falciparum Indochina, OD700, 3 h (AID 1156); conditions: higher = more signal, called active from +8 up or from −8 down
[16] = PSAC antagonists in infected red cells, primary screen, cell-based, P. falciparum Indochina, OD700, 18 h (AID 1157); conditions: P. falciparum Indochina infected erythrocytes, osmotic lysis OD700, 18 h; higher = more signal, called active from +8 up or from −8 down
[17] = modulators of S6 phosphorylation in cells, primary screen, cell-based, A549, cytoblot, luminescence, serum-stimulated (AID 1158); conditions: A549 phospho-S6 cytoblot, 5 h, higher = more signal;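 further: serum-stimulated A549 lung adenocarcinoma cells; signal is phosphorylated S6 detected by cytoblot immunostaining with HRP secondary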
[18] = target: NADPH oxidase 2 (Homo sapiens) (UniProt P04839); test: NOX2-dependent H2O2 signal modulators, primary screen, NOX inhibitor project, cell-based, HEK293-NOX2, PMA-stimulated, Amplex Red fluorescence (AID 1159); conditions: 45 min, higher = more signal, called active from +8 up or from −8 down; further: test concentration not given here
[19] = target: NADPH oxidase 4 (Homo sapiens) (UniProt Q9NPH5); test: NOX4-dependent H2O2 signal modulators, primary screen, NOX inhibitor project, cell-based, HEK293-NOX4, tetracycline-induced, Amplex Red fluorescence (AID 1160); conditions: 45 min, higher = more signal, called active from +8 up or from −8 down
[20] = target: NADPH oxidase 5 (Homo sapiens) (UniProt Q96PH1); test: NOX5-dependent H2O2 signal modulators, primary screen, NOX inhibitor project, cell-based, HEK293-NOX5, Amplex Red fluorescence (AID 1161); conditions: HEK293-NOX5, ionomycin, 45 min, higher = more signal
Chain of NADPH oxidase 5 (Homo sapiens) (Q96PH1 whole entry, looked up): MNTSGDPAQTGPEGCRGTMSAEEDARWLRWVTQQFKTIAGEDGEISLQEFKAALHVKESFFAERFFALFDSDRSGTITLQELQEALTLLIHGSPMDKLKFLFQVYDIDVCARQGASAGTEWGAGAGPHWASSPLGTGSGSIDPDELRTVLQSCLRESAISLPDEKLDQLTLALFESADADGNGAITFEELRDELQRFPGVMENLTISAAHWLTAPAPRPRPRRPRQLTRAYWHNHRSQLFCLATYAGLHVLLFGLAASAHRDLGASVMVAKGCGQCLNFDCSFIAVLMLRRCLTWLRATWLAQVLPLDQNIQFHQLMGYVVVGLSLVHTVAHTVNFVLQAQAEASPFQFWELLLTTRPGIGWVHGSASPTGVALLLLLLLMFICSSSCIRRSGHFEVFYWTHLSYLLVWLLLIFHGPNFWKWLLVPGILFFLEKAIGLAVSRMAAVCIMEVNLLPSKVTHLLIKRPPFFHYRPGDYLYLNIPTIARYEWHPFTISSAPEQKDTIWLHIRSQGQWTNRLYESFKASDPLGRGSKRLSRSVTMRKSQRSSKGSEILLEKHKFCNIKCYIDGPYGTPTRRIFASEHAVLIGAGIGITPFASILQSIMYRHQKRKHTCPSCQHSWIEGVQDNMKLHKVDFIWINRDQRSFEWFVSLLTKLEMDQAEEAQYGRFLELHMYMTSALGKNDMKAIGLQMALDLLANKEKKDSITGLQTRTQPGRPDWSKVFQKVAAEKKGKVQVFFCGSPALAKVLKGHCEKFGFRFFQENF

Chain of Torsin-1A (Homo sapiens) (O14656 whole entry, looked up): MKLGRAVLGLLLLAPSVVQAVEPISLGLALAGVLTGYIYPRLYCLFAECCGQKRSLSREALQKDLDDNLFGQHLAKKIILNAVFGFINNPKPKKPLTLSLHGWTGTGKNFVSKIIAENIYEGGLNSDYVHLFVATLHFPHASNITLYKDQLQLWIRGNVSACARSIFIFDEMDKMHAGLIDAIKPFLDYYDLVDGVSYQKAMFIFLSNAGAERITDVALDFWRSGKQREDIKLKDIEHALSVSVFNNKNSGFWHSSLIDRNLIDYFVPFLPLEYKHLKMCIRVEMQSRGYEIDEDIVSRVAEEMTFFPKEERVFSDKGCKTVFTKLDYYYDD
Chain of NADPH oxidase 2 (Homo sapiens) (P04839 whole entry, looked up): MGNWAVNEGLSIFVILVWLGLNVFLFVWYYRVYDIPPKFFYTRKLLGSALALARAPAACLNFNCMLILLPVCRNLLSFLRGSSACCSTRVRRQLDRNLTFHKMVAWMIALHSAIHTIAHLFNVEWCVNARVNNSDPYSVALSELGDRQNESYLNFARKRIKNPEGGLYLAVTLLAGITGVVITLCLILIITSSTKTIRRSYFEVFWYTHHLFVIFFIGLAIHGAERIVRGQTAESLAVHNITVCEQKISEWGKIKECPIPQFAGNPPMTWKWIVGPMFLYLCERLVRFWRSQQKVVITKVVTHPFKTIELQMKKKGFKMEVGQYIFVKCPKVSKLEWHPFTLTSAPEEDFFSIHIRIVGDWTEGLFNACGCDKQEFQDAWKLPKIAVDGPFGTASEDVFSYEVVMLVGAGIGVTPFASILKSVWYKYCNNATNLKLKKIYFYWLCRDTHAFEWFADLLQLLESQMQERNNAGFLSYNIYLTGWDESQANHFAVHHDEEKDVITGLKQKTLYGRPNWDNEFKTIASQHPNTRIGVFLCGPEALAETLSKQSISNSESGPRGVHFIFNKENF
Chain of Streptavidin (Streptomyces avidinii) (P22629 whole entry, looked up): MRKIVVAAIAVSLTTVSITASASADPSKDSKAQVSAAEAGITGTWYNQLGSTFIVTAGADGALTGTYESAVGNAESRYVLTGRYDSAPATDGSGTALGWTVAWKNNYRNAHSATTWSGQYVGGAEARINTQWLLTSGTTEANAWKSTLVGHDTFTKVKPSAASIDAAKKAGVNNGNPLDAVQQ
Chain of NADPH oxidase 4 (Homo sapiens) (Q9NPH5 whole entry, looked up): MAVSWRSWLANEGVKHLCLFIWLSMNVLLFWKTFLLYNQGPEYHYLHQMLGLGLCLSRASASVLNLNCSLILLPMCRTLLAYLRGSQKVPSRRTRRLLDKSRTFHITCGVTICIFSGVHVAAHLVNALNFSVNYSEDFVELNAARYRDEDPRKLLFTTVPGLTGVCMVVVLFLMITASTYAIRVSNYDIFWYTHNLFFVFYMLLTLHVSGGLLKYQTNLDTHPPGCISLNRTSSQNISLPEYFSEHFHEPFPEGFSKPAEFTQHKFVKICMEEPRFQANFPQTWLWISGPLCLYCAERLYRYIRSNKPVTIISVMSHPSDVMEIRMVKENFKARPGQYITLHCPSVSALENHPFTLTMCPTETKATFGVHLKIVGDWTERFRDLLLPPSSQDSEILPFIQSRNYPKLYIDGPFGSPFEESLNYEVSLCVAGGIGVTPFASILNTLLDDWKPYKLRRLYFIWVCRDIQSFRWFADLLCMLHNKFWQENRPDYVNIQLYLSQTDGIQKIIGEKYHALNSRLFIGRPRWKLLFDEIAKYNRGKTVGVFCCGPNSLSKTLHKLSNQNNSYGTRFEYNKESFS

SMILES	composite z-score [1]	z-score [2]	z-score [3]	z-score [4]	z-score [5]	composite z-score [6]	composite z-score [7]	composite z-score [8]	composite z-score [9]	composite z-score [10]	z-score [11]	composite z-score [12]	z-score [13]	z-score [14]	z-score [15]	z-score [16]	z-score [17]	z-score [18]	z-score [19]	z-score [20]
COc1ccc([Si](C)(C)[C@@H]2[C@@H](CC(=O)N(CCO)Cc3ccccc3)O[C@]3(C(=O)N(C)c4c(Br)cc(C)cc43)[C@H]2C)cc1	0.312	-5.28 (inactive)	0.336 (inactive)	18.2 (active)	0.429 (inactive)	-0.212	-0.152	0.268	-0.0496	1.91	-1.98 (inactive)	-0.103	26.6 (active)	14.2 (active)	0.233 (inactive)	2.09 (inactive)	0.336	-1.91 (inactive)	-0.00605 (inactive)	-1.28
CC(C)CNC(=O)[C@@]1(c2ccc([N+](=O)[O-])cc2)CC(=O)N(C(C)C)[C@@H]1c1ccc(CO)cc1	-0.618	-4.3 (inactive)	-1.28 (inactive)	-1.06 (inactive)	0.107 (inactive)	-1.19	-0.233	-0.486	-1.29	0.225	1.27 (inactive)	-0.0547	0.224 (inactive)	-0.227 (inactive)	-1.64 (inactive)	-0.533 (inactive)	0.557	-0.145 (inactive)	-0.423 (inactive)	-1.44
Cc1ccc(S[C@]2(C(=O)NCCN3CCOCC3)CC(=O)N(C3Cc4ccccc4C3)[C@@H]2c2ccc(CO)cc2)cc1	-0.2	-0.73 (inactive)	-0.396 (inactive)	-0.152 (inactive)	1.3 (inactive)	-0.994	-0.125	0.0023	0.206	-0.393	0.293 (inactive)	0.482	2.1 (inactive)	0.0757 (inactive)	0.62 (inactive)	0.375 (inactive)	-0.348	-0.66 (inactive)	-1.82 (inactive)	-1.58
CCCN1C(=O)[C@@]2(Cc3ccccc3)N=C(c3ccc(OCCCO)cc3)O[C@H]2c2ccccc21	0.421	-5.03 (inactive)	-0.657 (inactive)	1.61 (inactive)	-0.979 (inactive)	-0.0407	0.215	1.06	0.884	1.72	0.299 (inactive)	0.572	32.7 (active)	33.7 (active)	3.01 (inactive)	5.2 (inactive)	-0.149	-2.69 (inactive)	-0.584 (inactive)	-1.79
C=C(COC)C(=O)CC[C@H](OC(=O)c1ccccc1-c1ccccc1C(=O)O)c1ccc(OCCO)cc1	0.314	-0.0319 (inactive)	-0.623 (inactive)	2.19 (inactive)	-0.42 (inactive)	-0.237	0.0906	2.29	0.383	1.81	0.146 (inactive)	0.134	10.5 (active)	1.72 (inactive)	2 (inactive)	0.626 (inactive)	-0.0494	0.00741 (inactive)	-0.221 (inactive)	-1.8
CC(C)(C)N1CC=CC23O[C@@H]4C=CCCOC(=O)C4[C@H]2C(=O)N(CCCO)[C@@H]3C1=O (stereo not given in full)	-0.213	-2.5 (inactive)	-0.93 (inactive)	0.451 (inactive)	-0.178 (inactive)	-1.33	-0.23	-0.253	-0.663	0.398	0.471 (inactive)	-0.289	0.595 (inactive)	-1.01 (inactive)	0.79 (inactive)	-1.49 (inactive)	0.682	-2.85 (inactive)	-2.02 (inactive)	-0.648
COc1cc(C(O)C2C=CC3C(=O)N(C)C(=O)C3N2NC(=O)OC(C)(C)C)cc(OC)c1OC (stereo not given)	0.653	0.778 (inactive)	0.66 (inactive)	-0.326 (inactive)	1.25 (inactive)	0.671	0.798	-0.146	0.727	-0.32	-1.47 (inactive)	0.733	-0.249 (inactive)	1 (inactive)	-0.226 (inactive)	1.12 (inactive)	-1.27	-0.231 (inactive)	-0.726 (inactive)	-1.48
C=CCNC(=O)[C@H]1[C@@H]2C(=O)O[C@@H](c3ccccc3)[C@@H](c3ccccc3)N2[C@@H](c2ccc(O)cc2)[C@]12C(=O)N(C(=O)OCCOC)c1ccc(C#CC3(O)CCCCCC3)cc12	0.195	-1.07 (inactive)	-0.7 (inactive)	-0.465 (inactive)	-0.804 (inactive)	-0.179	0.134	0.187	0.331	0.858	1.91 (inactive)	0.0313	0.842 (inactive)	0.788 (inactive)	0.0365 (inactive)	0.222 (inactive)	0.281	1.37 (inactive)	0.903 (inactive)	1.89
